Where a name gives a salt, the structure may show the parent alone.

This experiment concerns Saccharomyces cerevisiae BY4741 SeMeCo community. The experiment in a line: z-score of subpopulation abundance vs DMSO median, subpopulation auxotrophic for HLU; higher = larger share of this subpopulation than in DMSO controls. Particulars: 10 µM; 24 h; SM minimal medium; subpopulation (auxotrophy): HLU. Here is the method:
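Fluorescent four-plasmid SeMeCo (self-establishing metabolically cooperating S. cerevisiae BY4741 community; plasmids pH-mRuby2, pL-mWasabi, pU-eCFP, pM-TagRFP657) was grown 24 h in minimal SM medium with each Selleck FDA-approved drug at 10 µM in 384-well plates. Cells were fixed and imaged by high-content confocal microscopy. For each auxotrophic subpopulation (and the prototroph), a z-score gives the deviation from the DMSO vehicle-control population median.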
As to `C/C=C\c1ccc(O)c(OC)c1` [Isoeugenol], the “z-score of subpopulation abundance” value stood at 0.2. With `CS(=O)(=O)Nc1ccc([N+](=O)[O-])cc1Oc1ccccc1` [Nimesulide] the figure was 0.61; with `C[C@]12CCC3=C4CCC(=O)C=C4CC[C@H]3[C@@H]1CC[C@@]2(O)CC#N` [Dienogest], -0.53; with `CCOC(=O)C1=C[C@]2(CC)CCCN3CCc4c(n1c1ccccc41)[C@@H]32` [Vinpocetine], -0.1. The figure for `Oc1c(I)cc(Cl)c2cccnc12` [Clioquinol] is 41; for `CN1[C@@H]2CC[C@H]1C[C@@H](OC(=O)c1c[nH]c3ccccc13)C2` [Tropisetron HCl] it is 0.2. The figure for `CCCCCc1ccc(C)cc1O` [Amylmetacresol] is 0.35.

Turning to `CN(C)CCn1nnnc1SCC1=C(C(=O)O)N2C(=O)[C@@H](NC(=O)Cc3csc(N)n3)[C@H]2SC1` [Cefotiam hydrochloride], the “z-score of subpopulation abundance” value is 1.21. For `COc1ccc2cc(C(=O)O)ccc2c1` [6-Methoxy-2-naphthoic acid], the “z-score of subpopulation abundance” value was 0.62.

With `CN1CCN(CCCN2c3ccccc3Sc3ccc(C(F)(F)F)cc32)CC1` [Trifluoperazine 2HCl], the “z-score of subpopulation abundance” value was -0.24. Consider `C[N+](C)(C)CCO.[Cl-]` [Choline Chloride], for which the “z-score of subpopulation abundance” value is -0.27. Regarding `CCN(CC)CCNC(=O)c1cc(Cl)c(N)cc1OC` [Metoclopramide], the “z-score of subpopulation abundance” value stood at 1.27. The figure for `Nc1nc(/C(=C/CC(=O)O)C(=O)N[C@@H]2C(=O)N3C(C(=O)O)=CCS[C@H]23)cs1` [Ceftibuten dihydrate] is -0.13; for `C[N+]1(C)CCC(OC(=O)C(O)(c2ccccc2)C2CCCC2)C1` (stereo not given) [Glycopyrrolate] it is -0.14. With `CSCC1CN(/N=C/c2ccc([N+](=O)[O-])o2)C(=O)O1` (stereo not given) [Nifuratel] the figure was -1.21; with `CN1CCOC(c2ccccc2)c2ccccc2C1` (stereo not given) [Nefopam HCl], -0.39; with `COc1ccc2c(c1)c(CC(=O)OCC(=O)O)c(C)n2C(=O)c1ccc(Cl)cc1` [Acemetacin], -0.64. The figure for `CC1=C(C(=O)O)N2C(=O)[C@@H](NC(=O)[C@H](N)C3=CCC=CC3)[C@H]2SC1` [Cefradine] is -0.16; for `CCC(C)(C)C(=O)O[C@H]1C[C@@H](C)C=C2C=C[C@H](C)[C@H](CC[C@@H]3C[C@@H](O)CC(=O)O3)[C@H]21` [Simvastatin] it is 3.09; for `Fc1ccc([C@@H]2CCNC[C@H]2COc2ccc3c(c2)OCO3)cc1` [Paroxetine HCl] it is -0.09. Take `O=C1CCc2ccc(OCCCCN3CCN(c4cccc(Cl)c4Cl)CC3)cc2N1` [Aripiprazole]: the “z-score of subpopulation abundance” value was determined as 1.16. With `C[C@H]1COc2c(N3CCN(C)CC3)c(F)cc3c(=O)c(C(=O)O)cn1c23` [Levofloxacin hydrate] the figure was 0.84; with `O=C1CC2(CCCC2)CC(=O)N1CCCCN1CCN(c2ncccn2)CC1` [Buspirone HCl], -0.25.

Regarding `CC(=O)Oc1ccccc1C(=O)O` [Aspirin], the “z-score of subpopulation abundance” value was -0.85. With `Nc1nc2ccc(OC(F)(F)F)cc2s1` [Riluzole] the figure was -0.57.

Consider `COc1ccc2[nH]c([S+]([O-])Cc3ncc(C)c(OC)c3C)nc2c1` (stereo not given) [Omeprazole Sodium], for which the “z-score of subpopulation abundance” value came out at 0.43. The figure for `N[C@@H]1CONC1=O` [D-Cycloserine] is 0.51; for `COCCCN1CCC(NC(=O)c2cc(Cl)c(N)c3c2OCC3)CC1` [Prucalopride] it is -0.6; for `C[C@]12CC[C@@H]3c4ccc(O)cc4CC[C@H]3[C@@H]1CC[C@@H]2OC(=O)CCC1CCCC1` [Estradiol Cypionate] it is 0.

Turning to `NCC[C@H](O)C(=O)N[C@@H]1C[C@H](N)[C@@H](O[C@H]2O[C@H](CN)[C@@H](O)[C@H](O)[C@H]2O)[C@H](O)[C@H]1O[C@H]1O[C@H](CO)[C@@H](O)[C@H](N)[C@H]1O` [Amikacin disulfate], the “z-score of subpopulation abundance” value was found to be 0.12. Take `Cc1nnc(SCC2=C(C(=O)O)N3C(=O)[C@@H](NC(=O)Cn4cc(Cl)c(=O)c(Cl)c4)[C@H]3SC2)s1` [Cefazedone]: the “z-score of subpopulation abundance” value was -1.4. The figure for `Cc1cc(CC(C)CC(C)(C)C)n(O)c(=O)c1` (stereo not given) [Piroctone Olamine] is 20.3; for `Oc1c(Cl)cc(Cl)c(Cl)c1Cc1c(O)c(Cl)cc(Cl)c1Cl` [Hexachlorophene] it is 1.13; for `COC(=O)C1=C(C)NC(C)=C(C(=O)OC(C)(C)CN(C)CCC(c2ccccc2)c2ccccc2)C1c1cccc([N+](=O)[O-])c1` (stereo not given) [Lercanidipine hydrochloride] it is 0.32. The figure for `C/C=C1\[C@H]2C=C(C)C[C@]1(N)c1ccc(=O)[nH]c1C2` [(-)-Huperzine A (HupA)] is -0.57. The figure for `COCCOC(=O)C1=C(C)NC(C)=C(C(=O)OC/C=C/c2ccccc2)C1c1cccc([N+](=O)[O-])c1` (stereo not given) [Cilnidipine] is 1.34; for `COc1cc(NS(=O)(=O)c2ccc(N)cc2)ncn1` [Sulfamonomethoxine] it is 0.33. On to `C[C@@H](O)[C@H]1C(=O)N2C(C(=O)O)=C(SCCNC=N)C[C@H]12` [Imipenem], for which the “z-score of subpopulation abundance” value is -0.62.

For the compound `CC1(C)S[C@@H]2[C@H](NC(=O)[C@H](N)c3ccc(O)cc3)C(=O)N2[C@H]1C(=O)O` [Amoxicillin], the “z-score of subpopulation abundance” value came out at 0.39.

Turning to `CCN(CC)CCOC(=O)c1ccc(N)cc1` [Procaine HCl], the “z-score of subpopulation abundance” value was 0.02.

The values are drawn from the supplement of paper PMC8975748.
